Rows were chosen to be rich in hits. Some 8.2% of all compounds tested hit in one or more screens of this group.
KB-3-1 cytotox – kills parental KB-3-1 adenocarcinoma cells; KB-3-1 viability, CellTiter-Glo ATP luminescence, 72 h; Potency, µM (doses to about 46.1 µM), hits mostly cytotoxic; hit rate 1.4% among 400,000; AID 1347075; note: nearly all actives have a fitted effect of over 60% in size
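Parental KB-3-1 viability, qHTS format: 72 h compound exposure, 37 °C; CellTiter-Glo; media-only wells and DMSO plates as controls; concentration-effect fits on corrected data.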
ELG1 DNA repair – ELG1-dependent DNA repair inhibition; HEK293T ELG1-luciferase reporter, luminescence, 16 h; DNA damage induced by 5-fluorouridine; Potency, µM (doses to about 46.1 µM), hits mostly inhibitors; hit rate 2.3% among 330,000; AID 504467; note: nearly all actives have a fitted effect of over 55% in size
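DMSO vehicle served as the neutral condition. Each well held 2,000 cells given 5-fluorouridine plus compound; after 16 hr at 37 °C/5% CO2, ONE-Glo was added and luciferase measured 30 min later.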
SW480 rereplic – inducers of DNA re-replication in SW480 colon cancer cells. hit rate 1.8% among 340,000. AID 624297. Potency, µM (titrated, usually from 46.1 µM), hits mostly activators. SW480 DNA re-replication, Hoechst DNA content imaging, 48 h; note: nearly all actives have a fitted effect of over 55% in size
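Per well, 250 cells were exposed to pinned compound for 48 hr. Nuclear DNA was visualised with Hoechst (40 min, 37 C) and total object intensity recorded by fluorescence scanning.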
MCF10A rereplic – induces DNA re-replication in MCF 10a normal breast cells | hit rate 2.9% among 350,000 | MCF 10A DNA re-replication, Hoechst nuclear intensity, 48 h | Potency, µM (titrated, usually from 46.1 µM), actives largely listed as activators; note: nearly all actives have a fitted effect of over 50% in size
KB-V1 cytotox – KB-V1 MDR subline cytotoxicity; AID 1347076; hit rate 3.4% among 400,000; KB-V1 MDR cells viability, CellTiter-Glo, 72 h; Potency, µM (highest dose often 46.1 µM), hits mostly cytotoxic; note: nearly all actives have a fitted effect of over 60% in size
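qHTS viability screen in drug-selected KB-V1 MDR cells: 72 h compound treatment at 37 degrees C, ATP luminescence end point.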
Large screens that a line does not name were inactive. Calls come from the whole dose curve; as a rule, active = well fitted curve in the direction sought with a large enough effect; inconclusive = small, poorly fitted or top-dose-only effect, or another doubt; inactive = no such curve, though single readings can be large; an effect the other way counts as inactive or inconclusive.

CCN(C(=O)CSc1nnc(Cn2nnc3ccccc32)o1)c1nc(-c2ccccc2)cs1	ELG1 DNA repair 18.4µM, KB-V1 cytotox inconclusive
CCCCCOc1ccc(/C(C)=N/NC2=NCCN2)cc1	SW480 rereplic inconclusive
COc1cccc(CNc2nc3c(-c4ccccc4)nnn3c3ccccc23)c1	KB-V1 cytotox inconclusive (no result: ELG1 DNA repair, SW480 rereplic, MCF10A rereplic)
CCOC(=O)C1=CCN(S(=O)(=O)c2ccc(F)cc2)C1c1cccc(Cl)c1 (centres undefined)	KB-3-1 cytotox inconclusive, KB-V1 cytotox 8.2µM (no result: ELG1 DNA repair, SW480 rereplic, MCF10A rereplic)
Cc1ccc(-c2cc(-c3ccc(Cl)cc3)c(C#N)c(N)n2)o1	SW480 rereplic 2.6µM, MCF10A rereplic 2.9µM
COc1ccc(CN(C)Cc2nc(Cc3cccc(F)c3)no2)c2cccnc12	KB-3-1 cytotox inconclusive, ELG1 DNA repair inconclusive, MCF10A rereplic inconclusive, KB-V1 cytotox 1.8µM
O=c1[nH]c2cc3c(cc2cc1C(c1nnnn1Cc1ccccc1)N1CCCCCC1)OCCO3 (centres undefined)	KB-3-1 cytotox inconclusive, ELG1 DNA repair inconclusive, SW480 rereplic 20.6µM, MCF10A rereplic inconclusive, KB-V1 cytotox inconclusive
CSC1=NC(C)(C)C=C(/C=C/c2ccc(Cl)cc2)N1	SW480 rereplic 0.65µM, MCF10A rereplic 16µM, KB-V1 cytotox inconclusive
CC1(C(=O)Nc2ccc3c(c2)OCCO3)CCN1Cc1ccc2ccccc2c1 (centres undefined)	KB-3-1 cytotox inconclusive, KB-V1 cytotox 21µM (no result: ELG1 DNA repair, SW480 rereplic, MCF10A rereplic)
O=C(O)C1C(c2ccccc2)=C1c1ccc(Br)cc1 (centres undefined)	none (no result: ELG1 DNA repair, SW480 rereplic, MCF10A rereplic)
OCCN1CCN(CC(O)COc2ccc(Cl)cc2)CC1 (centres undefined)	MCF10A rereplic inconclusive
Cc1nnc(NC(=O)C2c3ccccc3Oc3ccccc32)s1	KB-3-1 cytotox inconclusive, SW480 rereplic inconclusive, MCF10A rereplic 13µM
Cc1c2c(n3c(nc4ccccc43)c1C#N)N(CCN(C)C)CC2	SW480 rereplic 9.2µM, MCF10A rereplic 16µM
Cc1cc(C)c(C(=O)/C=C/C=C/c2ccccc2)c(=O)[nH]1	MCF10A rereplic inconclusive
COc1cccc(-n2c(SCC(=O)Nc3nnc(C)s3)nc3c([nH]c4ccccc43)c2=O)c1	none (no result: ELG1 DNA repair, SW480 rereplic, MCF10A rereplic)
c1coc(CN(Cc2ccco2)c2ncnc3c2oc2ccccc23)c1	KB-3-1 cytotox inconclusive, ELG1 DNA repair inconclusive, SW480 rereplic inconclusive, MCF10A rereplic inconclusive, KB-V1 cytotox 16µM
Nc1ccc(C(=O)NN2C(=O)[C@H](Cl)C2c2ccc(Cl)cc2)cc1 (some centres undefined)	KB-3-1 cytotox inconclusive, SW480 rereplic 9.2µM, MCF10A rereplic 16µM, KB-V1 cytotox inconclusive (no result: ELG1 DNA repair)
CCOc1ccc(/C=N/NC(=O)c2cc3c(OC)cccc3[nH]2)cc1	SW480 rereplic inconclusive, MCF10A rereplic inconclusive
COc1cccc(NC(=O)c2cc([N+](=O)[O-])ccc2NCc2cccnc2)c1	ELG1 DNA repair inconclusive, KB-V1 cytotox 3.7µM
N#CCc1nc2ccc(S(=O)(=O)N3CCOCC3)cc2s1	MCF10A rereplic 13µM
Cc1cc(C(=O)COC(=O)c2ccc(Cl)c(S(N)(=O)=O)c2)c(C)n1CC1CCCO1 (centres undefined)	ELG1 DNA repair inconclusive
Cc1ccc(S(=O)(=O)N2CCN(C(=O)c3ccc(OCc4c(C)noc4C)cc3)CC2)cc1	ELG1 DNA repair inconclusive, KB-V1 cytotox inconclusive
O=C(CN1CCc2ccccc2C1)Nc1cc(S(=O)(=O)N2CCOCC2)ccc1N1CCCC1	KB-V1 cytotox 4.1µM
CNc1nc2cc([N+](=O)[O-])c([N+](=O)[O-])cc2nc1NC	KB-3-1 cytotox 8.2µM, ELG1 DNA repair inconclusive
CCOC(=O)Cc1nn(CC)c(=O)c2ccccc12	MCF10A rereplic inconclusive
O=C(Nc1ccc(Oc2ccccc2)cc1)C1CCCO1 (centres undefined)	ELG1 DNA repair inconclusive, SW480 rereplic inconclusive, MCF10A rereplic 7.3µM
CCn1c(SCC(=O)N/N=C/C=C\c2ccccc2[N+](=O)[O-])nc2ccccc21	KB-3-1 cytotox inconclusive, KB-V1 cytotox 7.3µM
O=C(NNc1ccccc1)NC(Cc1ccccc1)C(=O)O (centres undefined)	none (no result: ELG1 DNA repair)
COc1ccc(S(=O)(=O)N(C)c2nc3ccccc3n3c(CC(C)C)nnc23)cc1	MCF10A rereplic 12µM, KB-V1 cytotox inconclusive
CC(Sc1nnnn1-c1ccc(Cl)cc1)C(=O)NCC(=O)Nc1ccc(F)c(F)c1F (centres undefined)	ELG1 DNA repair inconclusive, KB-V1 cytotox 16µM
CCOc1ccc(CC2NCCc3cc(OCC)c(OCC)cc32)cc1OCC (centres undefined)	KB-3-1 cytotox inconclusive, ELG1 DNA repair 14.6µM, SW480 rereplic inconclusive, MCF10A rereplic inconclusive, KB-V1 cytotox inconclusive
COC(=O)Cn1c(=O)c2c(n(Cc3ccccc3)c1=O)N/C(=C/c1ccc(Br)cc1)C2=O	KB-3-1 cytotox inconclusive, SW480 rereplic inconclusive, MCF10A rereplic 4.61µM, KB-V1 cytotox inconclusive
NC(=O)c1ccc[n+](CC(=O)Nc2ccccc2C(=O)O)c1	none
Cc1c(C(=O)O)cccc1-c1ccc(/C=N/n2cnnc2)o1	none
O=c1cc(-c2ccc(F)cc2)nc(SCc2nc(-c3cccc(Cl)c3)no2)[nH]1	none (no result: ELG1 DNA repair, SW480 rereplic, MCF10A rereplic)
Cc1ccc(S(=O)(=O)N2CCC(C(=O)N/N=C/c3cccnc3)CC2)cc1	none
O=C1C(Cc2ccccc2)NC(=S)N1Cc1ccccc1 (centres undefined)	none
CCN(CC)S(=O)(=O)c1cccc(NC(=O)CCNC(=O)NC23CC4CC(CC(C4)C2)C3)c1	KB-3-1 cytotox inconclusive, SW480 rereplic inconclusive, MCF10A rereplic inconclusive
N#Cc1c(-c2ccccc2)cc2nc3ccccc3n2c1N	ELG1 DNA repair inconclusive, MCF10A rereplic 12µM
OC(COC(c1ccccc1)c1ccccc1)CN1CCOCC1 (centres undefined)	none
Fc1ccc(-c2ccnc3nc(N4CCOCC4)nn23)cc1	none
Cc1ccccc1-n1nc(CSc2nc3ccccc3[nH]2)c(-c2ccccc2)c1N	KB-3-1 cytotox inconclusive, ELG1 DNA repair inconclusive, KB-V1 cytotox 18.4µM
Cc1ccc(Cl)cc1NC(=O)CSC1=Nc2ccccc2C2=NC(Cc3ccccc3)C(=O)N12 (centres undefined)	none (no result: ELG1 DNA repair, SW480 rereplic, MCF10A rereplic)
CN1OC[C@@H]2CN[C@H](c3cccc(-c4ccccc4)c3)C[C@@H]21	none (no result: ELG1 DNA repair)
Cc1cccc(C)c1NC(=O)CN(C)CC(=O)Nc1cc(Cl)ccc1C#N	ELG1 DNA repair inconclusive
Cc1ccc2scc(N3CCCCC3C)c(=O)c2c1 (centres undefined)	none (no result: ELG1 DNA repair, SW480 rereplic, MCF10A rereplic)
Cc1ccc2nc(NC(=O)c3cc(-c4ccco4)nc4ccccc34)sc2c1	KB-3-1 cytotox inconclusive, MCF10A rereplic 16µM, KB-V1 cytotox inconclusive
COc1ccc(C(=O)/C=C/c2cn(CC(O)CN3CCOCC3)c3ccccc23)cc1 (centres undefined)	ELG1 DNA repair inconclusive, SW480 rereplic 15µM, MCF10A rereplic 15µM
C=CCNC(=S)N/N=C(\C)c1cc(OC)c(OC)c(OC)c1	KB-V1 cytotox 15µM
CCC[C@H]1NC(=O)[C@H](C)N(C)C(=O)C(C)(C)C(=O)C(C)NC(=O)[C@H](Cc2ccc(OC)cc2)N(C)C(=O)[C@H](C(C)C)N(C)C(=O)CNC(=O)[C@H](CC(C)C)N(C)C(=O)CNC(=O)[C@H]([C@@H](C)CC)OC(=O)[C@H]1C (some centres undefined)	ELG1 DNA repair inconclusive, SW480 rereplic inconclusive, MCF10A rereplic 1.5µM

Compound activity as filed in PubChem.
